According to PubChem BioAssay (Tox21):
Where “and” joins values, the source holds several entries; their conditions need not be identical. Identical values can stand only once. Records with an inconclusive call do not appear. Values without a mark were called inactive. Calls of active or inactive are those of the source. The call rests on the fitted dose curve; in most records, active means well fitted cell-killing curve with a large enough effect in the repeat runs; inconclusive means weak or mixed curves; inactive means no such curve, though single readings can be large or run the other way.

test: qHTS assay to identify small molecule antagonists of the peroxisome proliferator-activated receptor delta (PPARd) signaling pathway - cell viability counter screen (AID 743213); settings: PPARd-bla HEK293H viability, CellTiter-Glo luminescence, 17 h; series mostly up to 62 µM; viability change, negative = cytotoxic: at the top concentration; further: nearly all actives have a fitted effect of over 50% in size
Source text: U.S. Tox21 Program National Center for Advancing Translational Sciences [NCATS] NIH Chemical Genomics Center [NCGC] U.S. Environmental Protection Agency [EPA] National Institutes of Environmental Health Sciences [NIEHS] National Toxicology Program [NTP] U.S. Food and Drug Administration [FDA] Tox21 Assay Overview: The peroxisome proliferator-activated receptors (PPARs) are lipid-activated transcription factors of the nuclear receptor superfamily with three distinct subtypes namely PPAR alpha, PPAR delta (PPARd) and PPAR gamma. All these subtypes heterodimerizes with Retinoid X receptor (RXR) and have different physiological functions. […] To identify the compounds that inhibit PPAR-delta signaling, GeneBLAzer PPAR delta UAS-bla HEK293H cell line (Invitrogen, Carlsbad, CA, USA) containing a beta-lactamase reporter gene under the control of an Upstream Activator Sequence (UAS) was used to screen the Tox21 compound library. The cytotoxicity of the Tox21 compound library against the PPARd-bla cell line was tested in parallel by measuring the cell viability using CellTiter-Glo assay (Promega, Madison, WI) in the same wells.
Tox21 Assay Protocol Summary: PPARd-bla cells were dispensed at 3000 cells/5uL/well in 1536-well black wall/clear bottom plates using a Multidrop Combi (Thermo Fisher Scientific, Waltham, MA) dispenser. After the assay plates were incubated at 37 C and 5% CO2 for 5 h, 23 nL of compounds dissolved in DMSO, positive controls or DMSO only was transferred to the assay plate by a Pintool station (Kalypsys, San Diego, CA), followed by addition of 1ul L165041 (300 nM, final concentration in the wells). The assay plates were incubated at 37 C for 17 h, and then 1 uL of LiveBLAzerTM B/G FRET substrate was added using a Bioraptr Flying Reagent Dispenser (FRD) workstation (Beckman Coulter, Indianapolis, IN, USA). The assay plates were incubated at room temperature for 2 h and fluorescence intensity was measured by an Envision plate reader (PerkinElmer, Shelton, CT). For cell viability readout that measures cytotoxicity, 3 ul/well of CellTiter-Glo reagent was added into the assay plates using a Bioraptr FRD. After 30 min incubation at room temperature, the luminescence intensity in the plates was measured using a ViewLux plate reader (PerkinElmer).
On the % scale 0 is the no-effect control and ±100 the full control effect; potency means the concentration at half of the fitted maximal effect.

Row | Structure (SMILES) | viability change, negative = cytotoxic | Potency
1 | C#C[C@]1(OC(C)=O)CC[C@H]2[C@@H]3CCC4=C[C@@H](OC(C)=O)CC[C@@H]4[C@H]3CC[C@@]21C | 27.8% | 
2 | Cc1ccc(C(=O)O)cc1 | -30.9% [at 80.4 µM] | 
3 | CCC(=O)OC(=O)CC | 23.1% | 
4 | CCCC(=O)OCOC(=O)C1=C(C)NC(C)=C(C(=O)OC)C1c1cccc(Cl)c1Cl (stereo not given) | 0.342% | 
5 | COc1ccc(-c2coc3cc(O)ccc3c2=O)cc1 | -8.79% | 
6 | COC(=O)c1ccccc1C | 8.31% | 
7 | Clc1ccnc(Cl)n1 | -7.07% [at 80.4 µM] | 
8 | CCCCOC(=O)CC | -17.6% | 
9 | COCCOc1cc2cc(C(=O)NC3CCN(C(C)C)CC3)n(CC(=O)Nc3ccc(Cl)cn3)c2cn1 | -28.3% | 
10 | O=C(O)CCN(C1(C(=O)NO)CCCC1)S(=O)(=O)c1ccc(Oc2ccc(F)cc2)cc1 | 4.65% | 
11 | Oc1cc(Cl)cc(Cl)c1Cl | 1.75% [at 80.4 µM] | 
12 | CC(C)Cn1cnc2c(N)nc3ccccc3c21 | 4.35% [at 28.9 µM] | 
13 | CCOC(=O)NNc1ccc(N(CC)CC(C)O)nn1 (stereo not given) | -0.688% | 
14 | C1CCC(SSC2CCCCC2)CC1 | 24.8% | 
15 | CC(=O)c1ccc(C(C)=O)cc1 | -2.43% [at 80.4 µM] | 
16 | CCCCCCCC | 1.57% | 
17 | [Cl][Pt-2]([Cl])([Cl])[Cl] | -29.4% [at 80.4 µM] | 
18 | CCCCCCCCCCCCCCCC[N+](C)(C)CC |  | 17.4 µM (active) and 21.1 µM (active)
19 | Cc1cccc(C)c1NC(=O)c1ccc(N)cc1 | -14.2% | 
20 | CC(C)CCCCCOC(=O)CCS | 21.6% | 

Row | Structure (SMILES) | viability change, negative = cytotoxic | Potency
21 | CC(C)NC[C@@H](O)COc1ccc(CC(N)=O)cc1 | -3.26% | 
22 | COc1cccc(OC)c1C(=O)O | -1.8% | 
23 | C=CCn1c(=O)n(CC=C)c(=O)n(CC=C)c1=O | 13.9% | 
24 | O=C(O)Cc1ccccc1Nc1c(Cl)cccc1Cl | -28.3% | 
25 | O=[N+]([O-])c1ccc(F)c(Cl)c1 | -2.21% | 
26 | OC[C@H]1O[C@H](O[C@H]2O[C@H](CO)[C@@H](O)[C@H](O)[C@H]2O)[C@H](O)[C@@H](O)[C@@H]1O | 4.25% [at 80.4 µM] | 
27 | CCCCCCCCCCCCCC[N+](C)(C)C |  | 21.1 µM (active) and 6.16 µM (active)
28 | CCCC1CCC(=O)CC1 | -23.5% | 
29 | COC1=C(OC)C(=O)C(CCCCCCCCCCO)=C(C)C1=O | 0.176% | 
30 | c1ccsc1 | -0.11% | 
31 | CC1(C)CCC[C@]2(C)[C@H]3CCO[C@]3(C)CC[C@@H]12 | 10.7% | 
32 | Cc1c(C)c([N+](=O)[O-])c(C(C)(C)C)c([N+](=O)[O-])c1C | -3.71% | 
33 | CC(C(=O)O)c1ccc2c(c1)[nH]c1ccc(Cl)cc12 (stereo not given) | -26.6% | 
34 | CCc1ccc(Br)cc1 | -5.91% [at 80.4 µM] | 
35 | COc1cc(C)ccc1O | -1.39% | 
36 | O=C(O)c1cc(N=Nc2ccc([N+](=O)[O-])cc2)ccc1O | -18.2% | 
37 | Nc1nc(-c2ccccc2)cs1 | 8.18% | 
38 | CCCCCCOC(=O)C(C)CC (stereo not given) | 3.74% | 
39 | OC1CCC(C2CCCCC2)CC1 (stereo not given) | 22.2% | 
40 | CCOc1ccc2ccccc2c1C(=O)N[C@@H]1C(=O)N2[C@@H]1SC(C)(C)[C@@H]2C(=O)O | 7.21% | 
